HepG2 tox = kills HepG2 cells in TGF-b inhibitor counter-screen; HepG2 CAGA-GFP viability, ATP luminescence, 18 h; Potency, µM (top dose mostly 46.1 µM), for the others: at the top dose activity change, negative = cytotoxicity, hits mostly cytotoxic; hit rate 0.76% among 410,000; AID 588856
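HepG2 CAGA-GFP cells (1000/well, DMEM with 1% FBS) received compound, then TGF-beta at 500 pg/mL final, and were incubated 18 hours at 37 degrees C. Viability was read by CellTiter-Glo luminescence. Media-only wells were set as complete cell-killing and DMSO as no toxicity.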
Nrf2 ARE act = activators of Nrf2 (ARE) signaling. Potency, µM (doses to about 46.1 µM), inactives show at the top dose activation, usual class: activators. AREc32 ARE-luciferase reporter (MCF7-derived line), luminescence, 24 h. hit rate 0.31% among 410,000. AID 624171; further: % of control where 0% means no effect; nearly all actives have a fitted effect of over 65% in size
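Luciferase luminescence (Steady-Glo, 30 min at room temperature) served as the read-out of ARE activation in AREc32 cells treated with compounds for 24 hr at 37 deg C.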
Nrf2 block = inhibitors of Nrf2 signaling; A549 ARE-Fluc reporter, luciferase luminescence, 18-24 h; AID 504444; Potency, µM (series often up to 46 µM), without a hit: at the highest dose activity change, negative = inhibition, most hits filed as inhibitors; hit rate 2.1% among 360,000; further: on the % scale 0 is the no-effect control and ±100 the full control effect; nearly all actives have a fitted effect of over 60% in size
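Quantitative HTS in A549 cells stably bearing an antioxidant response element-firefly luciferase construct. Inhibition of Nrf2-driven transcription was scored by luminescence after 18-24 h of compound exposure at 37 °C.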
A549 viability = counter-screen for Nrf2 inhibitors: cytotoxicity in A549 cells; A549 ARE-Fluc cells, CellTiter-Fluor viability, 18-24 h; Potency, µM (series often up to 46 µM), for the others: top-dose activity change, negative = cytotoxicity, actives largely listed as inhibitors; hit rate 0.16% among 390,000; AID 504648; further: on the % scale 0 is the no-effect control and ±100 the full control effect
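A549 ARE_Fluc cells in 5% FBS OPTI-MEM were exposed to compounds in concentration-response for 18-24 h at 37 deg C. Viability was read by CellTiter-Fluor fluorescence (Ex 405/Em 525) after 30 min, before the luciferase read.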
TGFb inhibitor = blocks TGF-b signaling | HepG2 CAGA-GFP TGF-b/SMAD3 reporter, GFP fluorescence, 18 h; TGF-beta stimulated, 500 pg/mL final | Potency, µM (series often up to 46.1 µM), for inactives: at the highest dose activity, negative = inhibition, hits mostly inhibitors | hit rate 1.2% among 410,000 | AID 588855; further: on the % scale 0 is the no-effect control and ±100 the full control effect; nearly all actives have a fitted effect of over 65% in size
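HEPG2 CAGA-GFP reporter cells (1000/well, DMEM with 1% FBS) received compounds, then recombinant TGF-beta at 500 pg/mL final for 18 hours at 37 degrees C. Per-cell GFP summed per well was normalised to unstimulated and stimulated DMSO controls before curve fitting.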
Active calls of the source: *; ? = inconclusive; / = not tested or not shown; [ ] = dose if it differs, or a comment. Shown are actives, neighbours in structure and some others; about 3.6% of the full set was active somewhere. The call rests on the fitted dose curve; in most records, active means well fitted curve in the direction sought with a large enough effect; inconclusive means small, poorly fitted or top-dose-only effect, or another doubt; inactive means no such curve, though single readings can be large; an effect the other way counts as inactive or inconclusive. Potency means the concentration at half of the fitted maximal effect.

SMILES	HepG2 tox	Nrf2 ARE act	Nrf2 block	A549 viability	TGFb inhibitor
CN(Cc1ccccc1)C(=O)c1ccc2c(c1)N(Cc1ccc(Cl)cc1)C(=O)c1ccccc1S2=O (configuration not stated)	4%	0%	21µM*	-29%	0%
COCc1ccc(C(=O)N(C)CC2CCCN(CCc3ccccc3F)C2)o1 (configuration not stated)	-7%	-1%	5%	-1%	0%
Cc1ccnc(Sc2ccc([N+](=O)[O-])cc2[N+](=O)[O-])n1	-103%	5%	?	?	?
CCCCCCn1c(=O)n2n(c1=O)[C@@H]1CN(S(=O)(=O)c3ccc(C)cc3)C[C@]1(O)[C@@H](OC(=O)NCc1ccccc1F)C2	7.9µM*	-3%	/	/	13µM*
CC(Nc1nc2ncn(Cc3ccccc3)c2c(=O)[nH]1)C(=O)O (configuration not stated)	9%	0%	-3%	-10%	-2%
O=C(Cc1ccccc1)Nc1nc(-c2ccc(F)c(F)c2)cs1	1%	0%	-6%	-1%	4%
CCN(CC)S(=O)(=O)c1ccc(N2CCN(CCO)CC2)nc1	17%	0%	?	0%	-2%
Cn1c(=O)oc2cc(S(=O)(=O)N3CCC(C(=O)N4CCN(c5cccc(Cl)c5)CC4)CC3)ccc21	-13%	0%	?	-1%	?
N/C(=N\OC(=O)c1ccc2c(c1)OCO2)c1cccnc1	-22%	-1%	?	2%	-4%
CSc1ncc(Cl)c(C(=O)Nc2ccc(NC(C)=O)cc2)n1	13%	0%	-3%	1%	12%
CN(CC(=O)NCCc1ccc(S(N)(=O)=O)cc1)Cc1ccc(Cl)cc1Cl	-34%	0%	18µM*	-6%	?
CC(=O)c1ccc(NC(=O)C[n+]2ccc(N(C)C)cc2)cc1	6%	0%	-43%	0%	4%
O=C(COc1ccc2c(-c3ccccc3)cc(=O)oc2c1)NCc1ccccn1	16%	0%	-16%	0%	48%
O=C(Nc1nc2ccccc2c(=O)[nH]1)c1ccccc1SCc1ccccc1	-20%	0%	0%	-2%	13%
O=C(Nc1ccc(C(=O)N2CCCc3ccccc32)cc1)c1cccs1	-9%	0%	21µM*	?	-7%
COc1ccccc1NC(=O)C1=C(C)N(c2ccccc2)C(=S)NC1c1cccc(C(F)(F)F)c1 (configuration not stated)	8%	0%	15µM*	-7%	-2%
COc1ccc(-c2n[nH]c(C)c2-c2cnn(-c3ccccc3)c2)c(O)c1C	-104%	3%	-35%	-11%	13µM*
Cc1cc2occ(CC(=O)N(C)CC(=O)Nc3c(C)cccc3C)c2cc1C	-3%	-1%	-3%	0%	-5%
COc1ccc(/C=C/C(=O)CC(O)(c2ccccc2)C(F)(F)F)cc1 (configuration not stated)	10µM*	17%	-2%	3%	?
CCN(CC)S(=O)(=O)c1ccc(C)c(NC(=S)N2CCN(C/C=C/c3ccccc3)CC2)c1	-23%	1%	12µM*	-16%	?
CC(C)(C)OC(=O)COc1cc(O)c2c(=O)cc(-c3ccccc3)oc2c1	-23%	3%	?	-2%	-22%
O=C(N/N=C/c1ccc([N+](=O)[O-])o1)c1cc(-c2cccc(Br)c2)nc2ccccc12	-65%	?	13µM*	?	-11%
Cc1ccc(S(=O)(=O)NCc2ccc(C(=O)N3CCN(c4ccccc4)CC3)cc2)cc1	-13%	0%	23µM*	-5%	0%
O=C(Nc1cccc(S(=O)(=O)C(F)F)c1)c1ccc(S(=O)(=O)N2CCCCC2)cc1	-30%	1%	16µM*	?	-26%
CC1CN(C(=O)c2ccc(S(=O)(=O)Nc3cccc(C(F)(F)F)c3)cc2)CC(C)O1 (configuration not stated)	-9%	1%	13µM*	-9%	-2%
SMILES	HepG2 tox	Nrf2 ARE act	Nrf2 block	A549 viability	TGFb inhibitor
CCn1cc(C(=O)NCc2ccncc2)c(=O)c2cc(F)c(N3CCN(C(=O)c4ccco4)CC3)cc21	-7%	2%	-6%	0%	-18%
C=CCC[C@@H](Cc1ccc(F)cc1)C(=O)OC[C@H](C)NC(=O)[C@@H](CC=C)CC(=O)N(CCO)Cc1ccccc1	-21%	-1%	-24%	-7%	13µM*
COc1ccc(-c2nc3cc(NC(=O)Cc4ccc(OC)c(OC)c4)ccc3o2)cc1	-24%	1%	15µM*	?	?
COc1ccc2[nH]c(C(=O)N3CCc4ccccc4C3)c(C)c2c1	-27%	3%	18µM*	9%	?
COc1ccc(NC(=O)CNC(=O)Cc2ccccc2)cc1	-40%	-2%	0%	-1%	4%
CC(=O)NNc1nc(-c2ccccc2)c2cc(Cl)ccc2n1	-21%	-1%	/	/	2%
CCOc1ccc(S(=O)(=O)Nc2ccccc2C(=O)Nc2ccccc2N2CCOCC2)cc1	-31%	0%	3%	-5%[1.84 µM]	-21%
COc1ccc(CNC(=O)Cn2nc(C)c3c(C)n(-c4ccccc4)nc3c2=O)cc1OC	7%	0%	/	1%	-18%
CCCCCCNC(=O)O[C@H]1Cn2c(=O)n(CCCCCC)c(=O)n2[C@@H]2CN(S(=O)(=O)c3ccc(C)cc3)C[C@]12O	22µM*	-4%	/	/	?
Cc1ccc(C(=O)N/N=C/c2cn(Cc3ccccc3)c3ccccc23)cn1	0.56µM*	11%	?	-2%	1.6µM*
COc1ccc(NS(=O)(=O)c2ccc3c(c2)OCCO3)cc1OC	-41%	0%	21µM*	-12%	-10%
CCC(C)[C@H](NC(=O)N1CCCC1)C(=O)OC (some centres not stated)	93%	-1%	8%	-2%	38%
Cc1ccc(-n2ncc(C(=O)NCCN3CCc4ccccc4C3)c2C2CCN(C(=O)OC(C)(C)C)CC2)c(C)c1	-45%	9%	10%	-7%	16µM*
Cc1cc(C(=O)CSc2nc3ccc(Cl)cc3[nH]2)c(C)n1C	-26%	1%	-7%	-10%	-5%
Cc1nn(Cc2c(F)c(F)c(F)c(F)c2F)c(C)c1NC(=O)c1ccc(COc2ccc(Cl)cc2Cl)o1	-5%	0%	16µM*	-9%	?
CCc1cc(C(=O)N2CCCC(N3CCN(c4cccc(C(F)(F)F)c4)CC3)C2)n(C)n1 (configuration not stated)	-34%	0%	8.2µM*	-17%	?
COc1cccc(-c2cc(NC=O)c3ncc(-c4ccc(C(C)=O)cc4)n3c2)c1	2%	9%	/	/	18µM*
CCc1nnc(NS(=O)(=O)c2ccc(Nc3ccc([N+](=O)[O-])c4nonc34)cc2)s1	-2%	2%	-27%	23µM*	-6%
COc1cc(/C=C\C(=O)NCc2ccc3[nH]c(C)cc3c2)cc(OC)c1OC	-16%	5%	8%	1%	3%
CS(=O)(=O)c1ccc(C(=O)NCCN2C(=O)S/C(=C\c3cccnc3)C2=O)cc1[N+](=O)[O-]	-142%	-5%	0%	1%	14µM*
